Screens deposited in PubChem by National Center for Advancing Translational Sciences (NCATS).
Epigenetic reg: derepresses silenced GFP reporter in murine cells. murine LDR cells, GFP reporter derepression, 30 h. Potency, µM (highest dose often 53.9 µM), usual class: activators. 280,000 tested, 0.2% active. AID 1865; also: nearly all actives have a fitted effect of over 60% in size
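Readout is the number of GFP-expressing murine LDR cells, counted by cytometry following washing. Cells were treated with compound for 30 h at 37 C; the stably integrated CMV-GFP locus is normally silent.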
PTAP TSG101 blk: blocks PTAP/TSG101 interaction to inhibit HIV-1 budding | Q99816 | Fluorescence polarization, FITC-PTAP peptide / Tsg101 binding | Potency, µM (series often up to 115 µM), usual class: inhibitors | 340,000 tested, under 10 active; active = well fitted inhibition curve with a large enough effect in the main read-out, with a control signal flat, not every such curve was filed as active; inconclusive = small, poorly fitted or top-dose-only effect, or effect the other way, or a change in a side signal; inactive = no such curve, though single readings can be large or run the other way
Target sequence (Q99816 whole entry, looked up): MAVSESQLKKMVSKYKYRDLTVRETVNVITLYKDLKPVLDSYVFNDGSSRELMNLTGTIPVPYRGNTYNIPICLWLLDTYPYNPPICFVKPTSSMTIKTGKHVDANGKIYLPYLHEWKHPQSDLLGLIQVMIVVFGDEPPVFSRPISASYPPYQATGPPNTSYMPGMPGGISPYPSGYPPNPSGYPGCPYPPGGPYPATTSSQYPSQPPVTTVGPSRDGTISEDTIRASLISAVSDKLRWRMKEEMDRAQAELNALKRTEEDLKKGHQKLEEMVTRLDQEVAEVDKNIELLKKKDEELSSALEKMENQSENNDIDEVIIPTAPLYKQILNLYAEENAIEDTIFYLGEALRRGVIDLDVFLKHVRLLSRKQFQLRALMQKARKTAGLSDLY
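Fluorescence anisotropy tracks displacement of a FITC-tagged PTAP peptide (50 nM) from the Tsg101 binding domain (10 uM), following a 20 min room-temperature incubation at pH 7.5.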
HttQ103 aggreg: reduces HttQ103-GFP aggregates in PC12 cells. PC12 HttQ103-GFP aggregates, Acumen cytometry, 40 h. Potency, µM (doses to about 46.1 µM), actives largely listed as inhibitors. 220,000 tested, 1.1% active. AID 1688; also: nearly all actives have a fitted effect of over 60% in size
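Using laser scanning cytometry, GFP-positive aggregates were counted after lysis of PC12 cells induced with 100 nM tebufenozide to express HTT exon 1 Q103–GFP. Compounds were tested in titration.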
PINK1 expr mod: changes PINK1 expression. Potency, µM (top dose mostly 76.6 µM), hits mostly activators. PINK1 immunofluorescence, high-content cytometry, 24 h. 410,000 tested, 0.2% active; active = well fitted activation curve with a large enough effect; inconclusive = small, poorly fitted or top-dose-only effect; cell line not stated here; also: nearly all actives have a fitted effect of over 65% in size
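Decision-based qHTS: stable cells, 24 h exposure to five compound concentrations, CCCP as control. Fixed cells stained for PINK1 plus nuclear, mitochondrial and cell markers, cytometer read.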
Apoferritin bind: candidate novel general anesthetic via apoferritin binding; Potency, µM (doses to about 77.5 µM), hits mostly inhibitors; apoferritin/1-aminoanthracene competitive binding, fluorescence; 350,000 tested, 0.074% active; AID 485281; also: nearly all actives have a fitted effect of over 20% in size
Target sequence (P02791 2-175 limits assumed): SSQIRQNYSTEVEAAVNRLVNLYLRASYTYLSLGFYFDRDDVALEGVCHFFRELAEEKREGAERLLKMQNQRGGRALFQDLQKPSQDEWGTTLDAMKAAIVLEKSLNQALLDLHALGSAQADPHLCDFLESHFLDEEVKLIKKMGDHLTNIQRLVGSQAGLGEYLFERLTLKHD
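Read-out: endpoint 1-AMA fluorescence, excitation 380 nm and emission 535 nm, after compounds sit 10 min at room temperature with 10 uM horse-spleen apoferritin in 50% saturated 1-AMA/PBS. Values come from four-parameter Hill fits.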
HTT cytoprotect: cytoprotection in Huntington HTT-Q103 PC12 cell model | Potency, µM (highest dose often 56.4 µM), most hits filed as activators | AID 1471 | PC12 HTT-Q103 induced, cytoprotection, ATP luminescence, 40 h | 230,000 tested, 0.14% active; also: nearly all actives have a fitted effect of over 45% in size
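Huntington model: PC12 line, ecdysone-inducible HTTQ103 exon1–GFP, tebufenozide 100 nM. Test articles in a dose series. Endpoint luminescence from cellular ATP.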
Hits are given with their value; i = inactive; ? = inconclusive; nt = not tested or not shown; ! = repeats disagree; [ ] = dose if it differs, or a comment. The entries come from a sample that favours hits as a whole. Unless noted, calls follow the shape of the dose curve; as a rule, active = well fitted curve in the direction sought with a large enough effect; inconclusive = small, poorly fitted or top-dose-only effect, or another doubt; inactive = no such curve, though single readings can be large; an effect the other way counts as inactive or inconclusive.

SMILES	Epigenetic reg	PTAP TSG101 blk	HttQ103 aggreg	PINK1 expr mod	Apoferritin bind	HTT cytoprotect
COc1ccc(OCc2nnc3n2N=C(c2ccc(OC)cc2)CS3)cc1	i	i	i	i	8.9µM	i
CCc1ccc(C2=NN(S(C)(=O)=O)C(c3cccs3)C2)cc1 (centres undefined)	17.8µM	i	i[9.22 µM]	i	i	i
Cc1ccc(C2C(C=Nc3c(C)n(C)n(-c4ccccc4)c3=O)=C(c3ccccc3)Oc3ccccc32)cc1 (centres undefined)	i	i	22.4µM	i	i	i
CC(C)c1[nH]nc2c1C(c1cccc(OC(=O)N3CCOCC3)c1)C(C#N)=C(N)O2 (centres undefined)	i	i	3.2µM	i	i	i
N#C/C(=C\c1ccc(N2CCCCC2)o1)C(=O)Nc1cccc(Br)c1	?	?	?	6.3µM	i	i[10 µM]
O=C1N/C(=C/c2ccc(N3CCCC3)cc2)C(=O)N1c1ccccc1	15.8µM	i	?	?	i	nt
CC(C)n1c2ccccc2c2cc([N+](=O)[O-])ccc21	i	i	i	i	i	i[0.074 µM]
CC[n+]1ccccc1/C=C1\Sc2ccc(C)cc2N1C	nt	i	nt	15.8µM	i	nt
COC(=O)CCCNC(=O)c1ccc2[nH]c(C)c(C)c2c1	i	i	1.26µM	i	i	i
CCCCSc1nnc(-c2ccc(C)cc2)c2ccccc12	i	i	11.2µM	?	i	nt
Cc1ccn2c(NCc3ccccc3)c(-c3cccs3)nc2c1	i	i	nt	i	i	nt
COc1cccc2[nH]c3c(N4CCC5(CC4)OCCO5)ncnc3c12	i	i	i[9.22 µM]	i	i	i[10 µM]
O=C(NNC(=O)C1CCN(S(=O)(=O)c2ccc(Cl)cc2)CC1)c1ccc(S(=O)(=O)N2CCCCC2)cc1	i	i	25µM	i	i	i[10 µM]
Cn1c(Sc2ccc(Cl)cc2)c(C=O)c2ccccc21	i	i	7.94µM	i	i	i[10 µM]
Cc1nc2sc(C(N)=O)c(N)c2c(C)c1CC(=O)c1ccccc1	i	i	3.5µM	i	i	i
Cc1nc2ccccn2c1-c1csc(NCc2ccco2)n1	i	i	5.6µM	i	i	i
CNc1ccc(/C=C2\C=Cc3ccccc32)cc1Cl	nt	nt	nt	i	nt	nt
CN(C)C(=O)CSc1nnc(-c2ccc(F)cc2)c2ccccc12	i	i	i[9.22 µM]	i	i	i[10 µM]
CSCCC(NS(=O)(=O)c1ccc(Cl)cc1)C(=O)OCc1cccc(Cl)c1 (centres undefined)	i	i	i	i	i	i[0.074 µM]
S=C(NCc1ccccc1)Nc1cccc2cnccc12	nt	i	nt	i	i	nt
CC1CCCN(S(=O)(=O)c2ccc(NC(=O)c3cccc(-n4cnnn4)c3)cc2)C1 (centres undefined)	i	i	i	i	14.1µM	i[10 µM]
O=C(Nc1cc(C(=O)N2CCN(CCO)CC2)c2c(c1)ncn2C1CCCC1)c1ccccc1	nt	nt	nt	i	nt	nt
Cc1nn(C(C)(C)C)c(OC(=O)c2cccs2)c1S(=O)(=O)c1ccccc1	i	i	12.6µM	i	i	i[0.074 µM]
CS(=O)(=O)N1CCN(/[N+]([O-])=N/Oc2ccc([N+](=O)[O-])cc2[N+](=O)[O-])CC1	nt	nt	nt	i	nt	nt
COCCn1c(CN2CCN(c3cccc(Cl)c3)CC2)nc2c1c(=O)n(C)c(=O)n2C	i	i	20µM	i	i	i
SMILES	Epigenetic reg	PTAP TSG101 blk	HttQ103 aggreg	PINK1 expr mod	Apoferritin bind	HTT cytoprotect
C=C1CC[C@@H]2[C@](C)(CC[C@@H](O)[C@]2(C)CO)[C@@H]1C/C=C1/C(=O)OC[C@H]1O	nt	nt	nt	nt	nt	40µM
CSc1ccccc1C(=O)NCc1nc(-c2cccc(NC(=O)c3ccoc3C)c2)oc1C	nt	nt	nt	i	nt	nt
CC(=O)c1ccc(-n2c(C)c(C(C)=O)c3cc(O)ccc32)cc1	nt	i	nt	i	i	nt
S=C(NCCc1ccccc1)Nc1cccc2cnccc12	i	i	3.55µM	i	i	i[10 µM]
Cc1ccc(N=Cc2sc(O)c3ccccc23)c(C)c1	?	?	?	?	i	i[10 µM]
O=S(=O)(Nc1ccc(Cc2ccncc2)cc1)c1ccc(Cl)c(Cl)c1	i	i	11µM	i	i	i
CC(NC(=O)C1CCOCC1)c1nnc2n1CCN(Cc1cc3c(cc1Cl)OCO3)CC2 (centres undefined)	nt	nt	nt	i	nt	nt
COc1ccc(C(NC(C)=O)c2ccc3cccnc3c2O)c(OC)c1 (centres undefined)	?	i	3.98µM	i	i	i
c1ccc(C2=Nn3c(nnc3-c3cccnc3)SC2)cc1	i	i	i	i	i	i[0.074 µM]
Cc1ccc(C)c(CN2CCc3nnc(CNC(=O)c4cc(C)oc4C)n3CC2)c1	nt	nt	nt	i	nt	nt
CS(=O)(=O)N1CCN(/[N+]([O-])=N/Oc2ccc([N+](=O)[O-])cc2[N+](=O)[O-])CC1 (tested in a mixture with another compound)	nt	nt	nt	i	nt	nt
CCN(CC)S(=O)(=O)c1cccc(-c2n[nH]c(=S)n2/N=C/c2ccc(OC)cc2)c1	i	i	i	i	?	i[10 µM]
COC(=O)c1sccc1NC(=O)Cc1ccc(OC)cc1	i	i	40µM	i	i	nt
Cc1ccc(/C=C(\C#N)C(=O)Nc2ccc(Br)cc2)o1	22µM	nt	nt	i	i	nt
C=CCn1c(NCCO)nc2c1c(=O)n(C)c(=O)n2C	i	i	25µM	i	i	i[10 µM]
Cn1c(=O)c2sccc2n2c(CCCC(=O)Nc3ccc(Oc4ccc(Cl)cc4)cc3)nnc12	i	nt	nt	i	?	nt
Oc1ccc(/C=N/Nc2ncc(Br)cn2)c(O)c1	i	i	12.6µM	i	i	i[10 µM]
O=C(c1cc(-c2ccc(F)cc2)on1)N1CCCC1	15.8µM	i	?	i	i	i
Cc1cc2c(c(-c3ccc4nc(C)ccc4c3)c1)OC(CNC(=O)Cc1ccn(C)c1)C2 (centres undefined)	nt	nt	nt	i	nt	nt
N#CC(C#N)=NNc1ccc(S(=O)(=O)N2CCCCC2)cc1	i	i	20µM	?	i	i[10 µM]
O=c1cc(-c2ccco2)oc2c1ccc1ccccc12	i	i	?	i	i	i
COc1cc(NC(=O)c2ccccc2)c(OC)cc1NC(=O)CSc1[nH]c(=O)cc(C)c1C#N	nt	i	nt	i	i	nt
CC1CCN(c2nc(-c3cccnc3)nc3scc(-c4ccccc4)c23)CC1	i	i	i	i	i	i[10 µM]
O=C(Nc1ccc(S(=O)(=O)N2CCCCCC2)cc1)c1[nH]ncc1[N+](=O)[O-]	nt	nt	nt	nt	12.6µM	nt
NC(=S)n1[nH]c(-c2ccc([N+](=O)[O-])cc2)c(N=Nc2ccc(Cl)cc2)c1=O	i	i	7.9µM	11µM	i	i
Cc1c(C(=O)Nc2cccc(F)c2)oc2c1-c1nn(Cc3c(F)cccc3Cl)cc1CC2	?	nt	nt	i	i	nt
